Bioassay records (PubChem)
Rows were chosen to be rich in hits. Some 1.8% of all compounds tested hit in one or more screens of this group.
PAD4 FP inh: blocks human protein arginine deiminase 4 | AID 485272 | recombinant PAD4, RCA probe fluorescence polarization | inhibition, % at 6.36 µM | Q9UM07 | 330,000 compounds, 0.41% hits;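 active = percent inhibition above a cutoff equal to the mean of all tested compounds plus 3 SD, cut at about 15% in these data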;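 also: 0% = PAD4 with RCA probe and DMSO and 100% = probe without PAD4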
Target sequence (Q9UM07 whole entry, looked up): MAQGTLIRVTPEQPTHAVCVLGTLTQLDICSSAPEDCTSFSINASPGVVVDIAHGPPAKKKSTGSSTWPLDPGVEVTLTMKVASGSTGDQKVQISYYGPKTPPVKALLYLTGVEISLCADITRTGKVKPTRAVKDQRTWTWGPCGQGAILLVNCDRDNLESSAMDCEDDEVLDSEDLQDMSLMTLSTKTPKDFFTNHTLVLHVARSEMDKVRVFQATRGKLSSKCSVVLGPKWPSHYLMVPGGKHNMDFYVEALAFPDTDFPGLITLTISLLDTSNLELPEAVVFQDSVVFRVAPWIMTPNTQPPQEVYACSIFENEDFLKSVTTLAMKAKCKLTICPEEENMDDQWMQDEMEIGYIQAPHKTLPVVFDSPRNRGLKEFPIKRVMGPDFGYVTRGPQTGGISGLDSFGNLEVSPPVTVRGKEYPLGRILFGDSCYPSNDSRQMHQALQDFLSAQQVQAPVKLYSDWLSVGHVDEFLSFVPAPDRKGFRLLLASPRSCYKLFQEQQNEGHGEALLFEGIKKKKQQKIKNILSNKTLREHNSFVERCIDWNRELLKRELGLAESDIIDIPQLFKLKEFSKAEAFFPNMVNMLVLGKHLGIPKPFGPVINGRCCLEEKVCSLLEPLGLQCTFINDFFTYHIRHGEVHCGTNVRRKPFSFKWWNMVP
LYPLA1 inh: LYPLA1 (human) inhibition in PME1 counter-screen. 320,000 compounds, 0.16% hits. recombinant LYPLA1, FP-Rh probe fluorescence polarization. AID 2174. inhibition, % at 5.9 µM. O75608;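 active = inhibition above the mean of all tested compounds plus 3 SD, set per campaign, cut at about 14% in these data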;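 also: inhibitors block serine hydrolase probe labeling of LYPLA1 so polarization falls; 0% = enzyme with DMSO and 100% = wells lacking LYPLA1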
GSTO1 counter: counter-screen for RBBP9 inhibitors: inhibitors of human GSTO1. P78417. recombinant GSTO1, activity-based probe fluorescence polarization. inhibition, % at 5.96 µM. 300,000 compounds, 1.1% hits. AID 1974;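 active = inhibition above the campaign mean inhibition plus 3 SD, cut at about 35% in these data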;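 also: 0% = GSTO1-1 with DMSO and 100% = wells lacking GSTO1-1 enzyme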
Fam108B counter: blocks mouse Fam108B hydrolase in RBBP9 counter-screen; recombinant Fam108B, FP-Rh probe fluorescence polarization; inhibition, % at 9.51 µM; 300,000 compounds, 0.33% hits;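 active = inhibition above the screen mean inhibition plus 3 SD, computed separately per campaign, cut at about 18% in these data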;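 also: inhibitors lower polarization as less probe binds the enzyme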
PME-1 inh: blocks human protein phosphatase methylesterase 1. inhibition, % at 5.9 µM. Q9Y570. recombinant PME-1, FP-Rh probe fluorescence polarization. 320,000 compounds, 0.53% hits;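 active = inhibition above the campaign mean of all compounds plus 3 SD, cut at about 26% in these data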;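 also: competitive labeling of PME-1 active site by serine hydrolase directed probe; 0% = PME-1 with DMSO and 100% = wells lacking PME-1 enzyme; inhibitors block probe labeling so polarization falls and inhibition rises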
LYPLA2 counter: counter-screen for PME1 inhibitors: inhibitors of human LYPLA2; O95372; recombinant LYPLA2, FP-Rh probe fluorescence polarization; inhibition, % at 5.9 µM; 320,000 compounds, 0.38% hits; AID 2177;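 active = inhibition above the screen-wide mean plus 3 SD, limit set per campaign, cut at about 26% in these data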;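 also: 0% = LYPLA2 with DMSO and 100% = wells lacking LYPLA2 enzyme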
Fam108b confirm: Fam108b (mouse) hydrolase inhibition, confirmation assay. shares compounds with Fam108B counter. recombinant Fam108b, FP-Rh probe fluorescence polarization. inhibition, % at 9.51 µM. 930 compounds, 44% hits. AID 1978;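 active = inhibition above a limit from the primary screen, the mean over all compounds plus 3 SD, cut at about 19% in these data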;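 also: 0% = median of active Fam108b wells and 100% = catalytically dead S170A mutant; inhibitors free the probe so polarization falls as inhibition rises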
* hit, by the source's call; / = no result given; + = active, no number.

SMILES	PAD4 FP inh	LYPLA1 inh	GSTO1 counter	Fam108B counter	PME-1 inh	LYPLA2 counter	Fam108b confirm
N#CCSc1nc2cc(C(=O)N3CCCC3)ccc2c(=O)n1Cc1ccccc1	2	0	-5	-5	-2	6	/
COc1cc(/C=N/NC(=O)c2ccc(CN3C(=O)c4cccc5cccc3c45)cc2)cc(OC)c1O	-2	-10	-16	31*	17	-7	22*
CN(C)C(=O)c1nc2ccc(Cl)cn2c1CN1CCCC(OCc2ccccc2)C1 (centres undefined)	-5	2	10	0	-8	4	/
CCCCN(C(=O)C1CCCO1)c1c(N)n(CCC)c(=O)[nH]c1=O (centres undefined)	3	/	/	/	/	/	/
CNS(=O)(=O)c1ccc(C(C)(C)C)cc1	4	-2	8	1	-5	-5	/
CCOC(=O)C(C(C)=O)c1c(Br)c(O)c(O)c2c(C(=O)c3ccc(C)cc3)coc12 (centres undefined)	2	-5	67*	6	0	3	/
Cc1ccc(C(C)NC(=O)c2cc3cc(Br)ccc3oc2=N)cc1 (centres undefined)	-4	1	-1	1	4	-1	/
CCOc1ccccc1NC(=O)CSc1nnc(CCC(=O)Nc2ccccc2F)n1C	2	2	8	4	-6	2	/
O=c1[nH][nH]cc1C=Nc1ccccc1O	-3	2	31	6	-2	-1	/
COc1ccc([N+](=O)[O-])cc1NC(=O)C1C2C=CC(C2)C1C(=O)O (centres undefined)	-3	-1	21	19*	-3	2	2
O=[N+]([O-])c1ccc(O)c(-c2nc(-c3ccccc3)c(-c3cccs3)[nH]2)c1	0	-8	-7	26*	5	2	4
O=[N+]([O-])c1ccc(N/N=C/c2c[nH]c3ccccc23)c(S(=O)(=O)Nc2ccc(Cl)cc2)c1	-1	2	1	38*	-1	-1	+
O=C(Cc1cccc2ccccc12)Nc1nc(-c2cccc([N+](=O)[O-])c2)cs1	-1	-19	-2	20*	14	-19	9
O=C(Nc1cccnc1)c1ccc2c(c1)C(=O)N(Cc1cccnc1)C2=O	1	-1	-5	3	2	2	/
Cc1cc(NC(=O)CN2C(=O)NC(CC(C)C)C2=O)ccc1Br (centres undefined)	-5	-6	/	/	-7	-2	/
OCc1cccc[n+]1Cc1ccccc1	1	2	3	2	-4	7	/
O=C(N/C(=C\c1cccc([N+](=O)[O-])c1)C(=O)N1CCOCC1)c1ccco1	-1	-2	-6	1	1	4	/
Cc1ccc(S(=O)(=O)CCC(=O)NCCN2C(=O)S/C(=C\c3ccccc3)C2=O)cc1	-1	1	-4	-3	35*	0	/
COC(=O)[C@]1(Cc2ccccc2)N[C@H](CN(C)C(=O)c2ccc(F)cc2)[C@@H]2C(=O)N(Cc3ccccc3)C(=O)[C@@H]21	-8	/	/	/	/	/	/
CCCn1nc([N+](=O)[O-])c(C(C#N)c2nc3ccccc3o2)c(Cl)c1=O (centres undefined)	8	7	-14	29*	27*	18	14
O=C(Nc1cccc(-c2csc(Nc3ccc(Cl)cc3)n2)c1)c1ccccc1	-2	-26	-20	24*	1	-18	20*
CC[C@@]1(C(=O)OC)N[C@H](CN(C)C(=O)c2ccc(C)cc2)[C@@H]2C(=O)N(C)C(=O)[C@@H]21	0	/	/	/	/	/	/
O=[N+]([O-])c1ccc(Sc2cccc3cccnc23)c([N+](=O)[O-])c1	3	0	-15	0	-5	4	/
COc1ccc(Br)cc1CNC(=O)Cn1nc(C)n2cccc2c1=O	-2	-2	5	1	6	0	/
CCN(CC(=O)Nc1ccccc1C(F)(F)F)C(=O)c1ccc(N2CCCC2=O)cc1	-1	1	/	/	-4	-3	/
SMILES	PAD4 FP inh	LYPLA1 inh	GSTO1 counter	Fam108B counter	PME-1 inh	LYPLA2 counter	Fam108b confirm
O=C(N/N=C/c1ccc(-c2ccc(S(=O)(=O)Nc3ncccn3)cc2)o1)c1cc2ccccc2cc1O	-4	-9	-3	24*	-3	-21	20*
CC(C(=O)Nc1ccc(C(=O)O)c(O)c1)N1C(=O)/C(=C\c2ccco2)SC1=S (centres undefined)	11	1	28	19*	-31	-7	/
NC(=O)c1c(NC(=O)c2ccccc2)sc2c1CCC2	-6	-2	4	5	3	7	/
Cc1ccc(SCc2cc(=O)n3[nH]c(C)nc3n2)cc1	-7	-1	0	0	4	-4	/
CCOc1cccc(/C=N/NC(=O)c2cc(-c3cccn3C)n[nH]2)c1O	-6	-28	-10	22*	-2	-19	9
Fc1ccc(/C=C\c2nccc3c2[nH]c2ccccc23)cc1	-4	-10	-10	19*	-33	-12	1
CC(C)C[C@H](NC(=O)N1CCn2c1nc1ccccc12)C(=O)NC1CCCCC1	7	1	-2	1	-4	5	/
CCOc1cc(-c2nc(-c3ccccc3)c(-c3cc([N+](=O)[O-])ccc3C)[nH]2)ccc1O	-7	-7	-1	21*	11	6	8
Cc1nc2ccccc2c(=O)n1/N=C/c1ccccc1	-2	-1	6	3	0	2	/
CCn1c2ccccc2c2cc(NC(=O)c3ccc([N+](=O)[O-])cc3)ccc21	1	0	9	25*	5	9	-1
CN(CC(=O)O/N=C(\N)c1cccc([N+](=O)[O-])c1)S(=O)(=O)c1ccccc1	-4	-5	8	1	8	-2	/
O=Nc1c(-c2cccc([N+](=O)[O-])c2)nc2ncccn12	-1	4	-2	5	10	6	/
O=C(Nc1ccc(S(=O)(=O)NC2=NCCCCC2)cc1)c1ccc(Cl)c([N+](=O)[O-])c1	-6	/	/	/	/	/	/
COc1ccc(NC(=O)CN(C)C(=O)c2cc(-c3ccco3)nc3ccccc23)cc1	-7	-3	37*	3	-6	6	/
COc1ccc(-c2ccc(NC(=O)c3ccco3)cc2)nn1	1	-4	5	2	-12	-2	/
OCCN(CCO)c1ccc2ccccc2c1	0	1	15	3	10	7	/
Cc1ccc(Nc2nc(-c3sc(NC(=O)c4ccc([N+](=O)[O-])cc4)nc3C)cs2)cc1	2	-24	3	22*	11	-13	8
Cc1cccc(Nc2nc(-c3ccc(O)cc3O)cs2)n1	0	-7	1	21*	21	-1	11
CCOc1ccccc1N(CC(=O)NC1CCCCC1)S(=O)(=O)c1ccc(C)cc1	-4	-3	-1	0	-5	-5	/
